From PubChem
A selection: hits, their analogues and other compounds. The true share with any hit is near 27%.
Cav32 inh – blocks human Cav3.2 T-type calcium channel; O95180; Cav3.2-expressing cells, Fluo-4 calcium fluorescence FDSS; hits give low values; B-score at 10 µM; hit rate 4% among 100,000; AID 449739;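 active = single-dose well whose peak fluorescence ratio is a statistical outlier from its plate by either plate-standardised score or position-corrected B-score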
CYP2C19 activ – activators of human cytochrome P450 2C19; 96,000 tested, under 10 active; recombinant CYP2C19, luciferin-H EGE luminescence; hits give high values; 0 = fully inhibited enzyme, 1 = untreated enzyme; activation factor at 5 µM; AID 1025; P33261;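 active = activation factor of at least 2 at 5 µM in the primary screen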;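 note: 0 = wells with 2.5 mM tranylcypromine and 1 = vehicle-only wells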
CYP2C9 act – activators of human CYP2C9; recombinant CYP2C9, luciferin-H conversion, luminescence; hits give high values; factor 1 = untreated enzyme, 0 = blocked; activation factor at 5 µM; hit rate 1.4% among 96,000; AID 1024;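 active = activation factor of 2 or more for CYP2C9 at a 5 µM dose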;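 note: 0 = sulfaphenazole-blocked wells and 1 = vehicle-only wells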
Target sequence (P11712 whole entry, looked up): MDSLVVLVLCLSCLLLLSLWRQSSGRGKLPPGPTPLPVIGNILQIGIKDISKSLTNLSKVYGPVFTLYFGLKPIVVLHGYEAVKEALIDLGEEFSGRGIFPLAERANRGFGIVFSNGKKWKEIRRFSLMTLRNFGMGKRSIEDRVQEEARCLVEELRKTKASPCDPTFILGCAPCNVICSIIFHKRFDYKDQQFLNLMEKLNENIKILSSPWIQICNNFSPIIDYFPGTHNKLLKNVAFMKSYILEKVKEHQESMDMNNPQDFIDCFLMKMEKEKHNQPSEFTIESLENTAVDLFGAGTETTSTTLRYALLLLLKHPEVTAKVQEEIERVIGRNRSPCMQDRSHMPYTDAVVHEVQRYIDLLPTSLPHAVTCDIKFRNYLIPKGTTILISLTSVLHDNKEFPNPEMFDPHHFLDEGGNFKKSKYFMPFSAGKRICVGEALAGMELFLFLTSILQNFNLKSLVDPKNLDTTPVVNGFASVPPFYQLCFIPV
CYP2C9 inhib – human CYP2C9 inhibition; CYP2C9 Supersomes, luciferin-H conversion, luminescence; inhibition, % at 5 µM; hit rate 20% among 96,000; AID 777;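 active = blocking of liver enzyme CYP2C9 beyond about 50% at 5 µM, limit read from the data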
CYP2C19 inhib – human CYP2C19 inhibition; hit rate 21% among 96,000; AID 778; CYP2C19 Supersomes, luciferin-H EGE luminescence, 30 min; inhibition, % at 5 µM; P33261;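 active = CYP2C19 inhibition above a set limit at 5 µM in the primary screen, cut at about 50% in these data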;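 note: plate controls were negative control wells for no effect and 2.5 mM tranylcypromine positive control for full effect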
* = called active by the depositor; / = no result shown.

SMILES	Cav32 inh	CYP2C19 activ	CYP2C9 act	CYP2C9 inhib	CYP2C19 inhib
CCOC(=O)N1CCN(C(=O)c2ccc3c(=O)n(Cc4ccc(OC)cc4)c(=S)[nH]c3c2)CC1	-4.1*	/	/	/	/
CSc1nn(CCc2ccncc2)c(=S)s1	-0.0703	0	0.4	64.9*	97.1*
Fc1ccc(NCc2nnc(SCc3nnc(-c4ccccc4)o3)n2Cc2ccccc2)cc1	-8.34*	0.2	0.3	68.5*	78.6*
CCn1c(SCC(=O)NC(=O)NCc2ccco2)nnc1-c1cccs1	0.439	0.6	0.8	18.2	36.4
O=C(O)[C@H](Cc1ccccc1)NC(=O)N1CCOCC1	-0.47	1	1.1	-7.3	-4.1
COc1ccc(CN(CCN(C)C)Cc2ccccc2)c(OC)c1	0.991	0.2	0.8	23.4	81.5*
S=C(Nc1cccc(Cl)c1)Nc1ccccc1Oc1ccccc1	-7.23*	0.5	0.3	65.9*	48.7
CCOC(=O)/C(C#N)=C\C=C1C=CN(C)C=C1	-4.79*	1.1	1	4.8	-13.0
Cc1cccc(OCC(=O)NNC(=O)Nc2cccc(Cl)c2)c1C	0.475	1	1	-3.1	1.9
CCC(Sc1nnc(-c2ccc(C)c(Cl)c2)n1CC)C(=O)Nc1nccs1 (stereo unspecified)	-5.74*	0.5	0.6	43.8	49.2
c1cncc(-c2nc(-c3cccs3)cs2)c1	0.0627	0.3	0.7	27.3	70.4*
CCOC(=O)C1=C(N)Oc2cc(C)oc(=O)c2C1c1cccnc1 (stereo unspecified)	1.03	0.4	0.4	63.3*	60.5*
O=C(CCSc1nc2cc(Cl)ccc2o1)N1CCOCC1	0.462	0.7	1.2	-17.4	35.0
CCN(CC#CCC1(O)c2ccccc2-c2ccccc21)C(C)C	0.7	0.7	0.8	19.0	29.4
COc1cc(N2C(=O)c3ccccc3C2=O)c(Cl)cc1C(=O)OCC(=O)NCc1ccco1	0.714	0.9	0.5	49.3	14.0
CC(C)N=C(Nc1ccc(Cl)cc1)c1cccnc1	0.767	0.7	1	2.5	33.9
Cc1cccc(OCCCn2ccnc2)c1	0.221	0	0.3	67.5*	99.8*
CNc1nc(OCC(F)(F)F)nc(N2CCOCC2)n1	0.267	1	1	-1.5	-3.4
O=[N+]([O-])c1cc(S(=O)(=O)Nc2cccc(C(F)(F)F)c2)ccc1-n1nnc2ccccc21	-5.59*	0.1	0	97.9*	93.3*
Cn1c(=O)c2c(ncn2CC(=O)Nc2ccc(Cl)cc2Cl)n(C)c1=O	-0.000356	0.8	0.9	13.0	18.3
O=C(c1cnc2n(c1=O)CCS2)N1CCN(c2ccccc2Cl)CC1	0.915	/	/	/	/
CCOc1ccc(N(CC(=O)NCC2CCCO2)S(=O)(=O)c2ccc(SC)cc2)cc1 (stereo unspecified)	0.0748	0.3	0.6	44.0	68.2*
CC(C)OCCCN1CN(S(=O)(=O)c2cccc(Cl)c2)c2nc3ccccc3nc21	-2.04	0.5	0.2	80.7*	54.5*
C=COCCNC(=O)Nc1ccc(Cl)cc1Cl	-1.04	0.9	0.9	9.0	10.0
O=C(NCCOC(=O)C1COc2ccccc2O1)c1cccnc1 (stereo unspecified)	-0.168	1	0.9	12.0	4.9
SMILES	Cav32 inh	CYP2C19 activ	CYP2C9 act	CYP2C9 inhib	CYP2C19 inhib
COc1cc(NS(=O)(=O)c2ccc(OC)c(C)c2C)c(OC)cc1Cl	-7.39*	0	0	99.2*	99.1*
CCc1nnc(SCc2ccc([N+](=O)[O-])cc2)nc1CC	-0.0478	/	/	/	/
COc1cc(CCCN2C(=S)NC[C@@H]2CC2CCCCC2)cc(OC)c1OC	-0.967	/	/	/	/
O=C(c1ccc(CN2CCOCC2)cc1)N1CCC(Cc2ccccc2)CC1	0.0236	0.3	0.3	70.6*	66.0*
CCCCNC(=O)CS(=O)Cc1nc(-c2cccc(Cl)c2)oc1C (stereo unspecified)	-0.645	0.6	0.4	61.9*	44.8
O=C1Nc2ccc(S(=O)(=O)N3CCCC3)c3ccc(S(=O)(=O)N4CCCC4)c1c23	2.72	1.1	1.1	-6.1	-7.4
O=C(NCC1(c2ccccc2)CCOCC1)c1ccc(Br)o1	0.521	0.3	0.6	37.6	72.5*
O=C(NCC1CCCO1)c1cc(-c2ccncc2)nc2ccc(S(=O)(=O)N3CCOCC3)cc12 (stereo unspecified)	0.144	0.3	0.3	69.6*	72.0*
COc1cccc(NC(=O)CSc2nc(C)cs2)c1	-0.517	0.2	0.8	23.6	81.9*
CC(C)(C)C(=O)Nc1nc(=S)ss1	-4.99*	0.7	0.1	92.0*	33.3
CCCNc1cc(C)oc(=O)c1C(=O)CCC	-0.138	0.8	2*	-100.4	24.8
Cc1cc(=O)oc(C)c1C(=O)N1CCN(C)CC1	0.672	1.1	1.1	-8.3	-13.3
COc1ccc(C2(CNC(=O)Cc3ccccc3)CCCC2)cc1OC	0.701	0.4	0.7	34.9	61.9*
CC1CC(C)(C)N(C(=O)CN2C(=O)c3ccccc3C2=O)c2ccccc21 (stereo unspecified)	4.5*	/	/	/	/
CCOc1ccccc1N(CC(=O)NC1CCCC1)C(=O)CCCC(=O)Nc1ccccn1	-3.47	0.9	0.7	28.2	12.8
O=C(c1cccnc1)N1CCN(C(=O)c2cccs2)CC1	0.736	0.7	1	3.3	26.8
O=C(NCCc1ccncc1)Nc1ccc(Cl)cc1	-0.0435	0	0	95.5*	97.0*
O=C(NCc1ccco1)c1cccnc1-c1nc2ccccc2s1	/	0.7	0.6	41.1	33.2
O=[N+]([O-])c1nn(-c2ccc3c(c2)OCCO3)n(O)c1=NCCCO	0.0269	1	0.9	12.8	1.5
CCOC(=O)CSc1ncnc2c1sc1nc(N3CCOCC3)c3c(c12)CCCC3	-1.46	0.8	0.5	54.1*	17.9
Cc1cc(Nc2ccc(C)c(C)c2)n2nc(C)nc2n1	-0.0785	0.7	0.5	52.0*	25.4
Cc1ccc(C(=O)C2COC(=O)C2)cc1 (stereo unspecified)	0.525	1	1.1	-6.8	-0.2
O=C(O)/C=C\C(=O)Nc1ccccc1C#Cc1ccccc1	0.335	1	0.4	62.1*	2.6
Cc1ccc(-n2ccnc2SCC(=O)N(CC(C)C)C2CCS(=O)(=O)C2)c(C)c1 (stereo unspecified)	0.774	0.7	0.9	14.0	32.3
CO/N=C/C(=N\Nc1ccc(OC)cc1)C(=O)c1ccc(OC)cc1	0.544	0.7	0.3	68.5*	31.7
Cc1sc(NC(=O)c2ccco2)c(CN2CCCCC2)c1C	-0.958	1	0.9	11.0	1.9
C=CCNC(=O)c1ccc(N(CC=C)S(C)(=O)=O)cc1	-0.3	/	/	/	/
